Assay results taken from PubChem BioAssay (EPA / NIEHS).
Activity calls are given as the source filed them. Rule for the calls: active = hit-call score of the fitted dose curve at least 0.9, where 1 is the maximum; inactive = score below 0.9.

How the values were obtained:
Settings in all cases: mRNA level, 48 h; actives raise or lower the signal
[1] = read-out: Forkhead box O3 (FOXO3), FOXO3 (gene 2309); experiment: LTEA_HepaRG_FOXO3: Life Technologies and Expression Analysis (LTEA) Assay for Forkhead box O3 (FOXO3) using HepaRG (AID 2283459)
Summary of the method: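 Differentiated human HepaRG cells, 48 h post-plating, exposed in duplicate for 48 h in serum-free induction medium; 8-point half-log series from 100 uM in 0.5% DMSO. FOXO3 mRNA by TaqMan qRT-PCR, normalized to ACTB/GAPDH/POLR2A; bidirectional fit versus DMSO.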

[2] = read-out: ABC Transporter (ABCB1), ABCB1 (gene 5243); experiment: LTEA_HepaRG_ABCB1: Life Technologies and Expression Analysis (LTEA) Assay for ABC Transporter (ABCB1) using HepaRG (AID 2283460)
Summary of the method: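 HepaRG cells exposed in duplicate for 48 h in serum-free induction medium to eight half-log concentrations up to 100 uM in 0.5% DMSO. ABCB1 mRNA quantified by qRT-PCR, normalised to ACTB, GAPDH and POLR2A; fitted bidirectionally versus DMSO.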

[3] = read-out: ABC Transporter (ABCC3), ABCC3 (gene 8714); experiment: LTEA_HepaRG_ABCC3: Life Technologies and Expression Analysis (LTEA) Assay for ABC Transporter (ABCC3) using HepaRG (AID 2283462)
Summary of the method: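 Transcriptional change of ABCC3 in HepaRG after 48 h treatment, determined by qRT-PCR normalized to endogenous controls. Concentrations spanned eight half-log steps to 100 uM in 0.5% DMSO.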

[4] = read-out: ABC Transporter (ABCB11), ABCB11 (gene 8647); experiment: LTEA_HepaRG_ABCB11: Life Technologies and Expression Analysis (LTEA) Assay for ABC Transporter (ABCB11) using HepaRG (AID 2283463)
Summary of the method: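 Differentiated human HepaRG cells in serum-free induction medium, dosed in duplicate for 48 h. Eight-point half-log series from 100 uM in 0.5% DMSO; ABCB11 mRNA by qRT-PCR, normalized to ACTB, GAPDH, POLR2A, fitted bidirectionally versus DMSO.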

[5] = read-out: ABC Transporter (ABCC2), ABCC2 (gene 1244); experiment: LTEA_HepaRG_ABCC2: Life Technologies and Expression Analysis (LTEA) Assay for ABC Transporter (ABCC2) using HepaRG (AID 2283464)
Summary of the method: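 After plating and 48 h culture, HepaRG medium is replaced with serum-free induction medium and chemicals are added (8 concentrations, max 100 uM, 0.5% DMSO) for 48 h. Total RNA then undergoes qRT-PCR for ABCC2 with housekeeping normalization.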

[6] = read-out: Broad substrate specificity ATP-binding cassette transporter ABCG2 (Homo sapiens) (UniProt Q9UNQ0); experiment: LTEA_HepaRG_ABCG2: Life Technologies and Expression Analysis (LTEA) Assay for ABC Transporter (ABCG2) using HepaRG (AID 2283465)
Summary of the method: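 Differentiated HepaRG cells were exposed for 48 h in serum-free induction medium to 8 half-log concentrations, top 100 uM, in 0.5% DMSO. ABCG2 mRNA was measured by qRT-PCR, normalized to ACTB, GAPDH and POLR2A, with bidirectional fitting versus DMSO.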

[7] = read-out: ATP-citrate lyase (ACLY), ACLY (gene 47); experiment: LTEA_HepaRG_ACLY: Life Technologies and Expression Analysis (LTEA) Assay for ATP-citrate lyase (ACLY) using HepaRG (AID 2283466)
Summary of the method: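 Differentiated HepaRG cells exposed 48 h in serum-free induction medium to eight half-log concentrations up to 100 uM in 0.5% DMSO, duplicates. Transcript measured by Fluidigm TaqMan qRT-PCR, normalized to ACTB, GAPDH, POLR2A; bidirectional fit versus DMSO.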

[8] = read-out: Alkaline Phosphatase, Placental (ALPP) gene, ALPP (gene 250); experiment: LTEA_HepaRG_ALPP: Life Technologies and Expression Analysis (LTEA) Assay for Alkaline Phosphatase, Placental (ALPP) gene using HepaRG (AID 2283468)
Summary of the method: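 Using human liver HepaRG cells, chemicals are tested in duplicate over 48 h at half-log concentrations topping at 100 uM; phenobarbital 1 mM serves as induction control. ALPP mRNA change by qRT-PCR, bidirectional fit against vehicle.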

[9] = read-out: Bcl-2 (BAD) gene, BAD (gene 572); experiment: LTEA_HepaRG_BAD: Life Technologies and Expression Analysis (LTEA) Assay for Bcl-2 (BAD) gene using HepaRG (AID 2283469)
Summary of the method: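 Differentiated HepaRG cells were exposed in duplicate in 0.5% DMSO for 48 h to eight-point half-log concentrations up to 100 uM. BAD mRNA was measured by Fluidigm TaqMan qRT-PCR, normalized to ACTB, GAPDH and POLR2A, and fitted bidirectionally against DMSO.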

[10] = read-out: Bcl-2 (BAX) gene, BAX (gene 581); experiment: LTEA_HepaRG_BAX: Life Technologies and Expression Analysis (LTEA) Assay for Bcl-2 (BAX) gene using HepaRG (AID 2283470)
Summary of the method: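 Differentiated human HepaRG cells, plated 48 h then switched to serum-free induction medium, were exposed 48 h to 8 half-log concentrations up to 100 uM in 0.5% DMSO; BAX mRNA measured by qRT-PCR, normalized to ACTB, GAPDH, POLR2A.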

[11] = read-out: adenosine kinase (ADK) gene, ADK (gene 132); experiment: LTEA_HepaRG_ADK: Life Technologies and Expression Analysis (LTEA) Assay for adenosine kinase (ADK) gene using HepaRG (AID 2283471)
Summary of the method: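 Read-out is ADK transcript level measured by qRT-PCR and normalised to three housekeeping genes. Cells are human HepaRG, dosed for 48 h at up to 100 uM in 0.5% DMSO. Gain or loss of signal is fitted against DMSO controls.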

[12] = read-out: Alpha-fetoprotein (AFP) gene, AFP (gene 174); experiment: LTEA_HepaRG_AFP: Life Technologies and Expression Analysis (LTEA) Assay for Alpha-fetoprotein (AFP) gene using HepaRG (AID 2283472)
Summary of the method: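 Human HepaRG cells plated 48 h, then switched to serum-free induction medium and exposed in duplicate for 48 h to 8-point half-log series from 100 uM in 0.5% DMSO. AFP mRNA by qRT-PCR, normalized to ACTB, GAPDH, POLR2A; bidirectional fit versus DMSO.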

BCL2L11 (gene 10018) = experiment: LTEA_HepaRG_BCL2L11: Life Technologies and Expression Analysis (LTEA) Assay for Bcl-2 (BCL2L11) gene using HepaRG (AID 2283473)
Summary of the method: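 Human hepatic HepaRG cultures are treated 48 h with test chemicals (maximum 100 uM, 0.5% DMSO vehicle). Expression of BCL2L11 is measured by qRT-PCR against ACTB, GAPDH and POLR2A, with activity in either direction scored relative to vehicle.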

[13] = read-out: Apolipoprotein A-V (APOA5) gene, APOA5 (gene 116519); experiment: LTEA_HepaRG_APOA5: Life Technologies and Expression Analysis (LTEA) Assay for Apolipoprotein A-V (APOA5) gene using HepaRG (AID 2283474)
Summary of the method: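 Concentration-response of APOA5 expression in HepaRG: eight half-log doses to 100 uM, 48 h, qRT-PCR normalized to ACTB/GAPDH/POLR2A, bidirectional fitting with 0.5% DMSO as baseline.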

[14] = read-out: Apoptosis regulator Bcl-2 (Homo sapiens) (UniProt P10415); experiment: LTEA_HepaRG_BCL2: Life Technologies and Expression Analysis (LTEA) Assay for Bcl-2 gene using HepaRG (AID 2283475)
Summary of the method: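 Differentiated HepaRG cells in serum-free induction medium were exposed for 48 h to eight half-log concentrations up to 100 uM in 0.5% DMSO, in duplicate. BCL2 mRNA was quantified by TaqMan qRT-PCR normalised to ACTB, GAPDH and POLR2A, with bidirectional fitting versus DMSO.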

[15] = read-out: Bcl-2 (BID) gene, BID (gene 637); experiment: LTEA_HepaRG_BID: Life Technologies and Expression Analysis (LTEA) Assay for Bcl-2 (BID) gene using HepaRG (AID 2283476)
Summary of the method: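 Differentiated HepaRG cells in serum-free induction medium were exposed in duplicate for 48 h to eight half-log concentrations up to 100 uM in 0.5% DMSO. BID mRNA was quantified by qRT-PCR, normalized to ACTB, GAPDH and POLR2A.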

Caspase-3 (Homo sapiens) = Caspase-3 (Homo sapiens) (UniProt P42574); experiment: LTEA_HepaRG_CASP3: Life Technologies and Expression Analysis (LTEA) Assay for cysteine-aspartic acid protease (CASP3) using HepaRG (AID 2283477)
Summary of the method: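 Transcript-level assay: CASP3 mRNA in human HepaRG after 48 h treatment, eight half-log concentrations from 100 uM in 0.5% DMSO, quantified by qRT-PCR.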

[16] = read-out: Cytochrome P450 (CYP24A1), CYP24A1 (gene 1591); experiment: LTEA_HepaRG_CYP24A1: Life Technologies and Expression Analysis (LTEA) Assay for Cytochrome P450 (CYP24A1) using HepaRG (AID 2283478)
Summary of the method: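 Gene expression of CYP24A1 by TaqMan qRT-PCR in HepaRG after 48 h treatment, highest concentration 100 uM; activity fitted in both directions relative to DMSO vehicle.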

[17] = read-out: Peroxisomal acyl-coenzyme A oxidase 1 (ACOX1) gene, ACOX1 (gene 51); experiment: LTEA_HepaRG_ACOX1: Life Technologies and Expression Analysis (LTEA) Assay for Peroxisomal acyl-coenzyme A oxidase 1 (ACOX1) gene using HepaRG (AID 2283467)
Summary of the method: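 HepaRG cells, plated 48 h then switched to serum-free induction medium, were exposed in duplicate for 48 h to 8-point half-log concentrations up to 100 uM in 0.5% DMSO. ACOX1 mRNA was measured by qRT-PCR, normalized to ACTB/GAPDH/POLR2A, and fitted bidirectionally versus DMSO.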

[18] = read-out: growth arrest and DNA damage 45 (GADD45B), GADD45B (gene 4616); experiment: LTEA_HepaRG_GADD45B: Life Technologies and Expression Analysis (LTEA) Assay for growth arrest and DNA damage 45 (GADD45B) using HepaRG (AID 2283461)
Summary of the method: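 Human HepaRG monolayers receive chemicals for 48 h at eight half-log concentrations, highest 100 uM, in 0.5% DMSO. Expression is measured by TaqMan qRT-PCR and normalized to ACTB, GAPDH and POLR2A.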

Measured: outcome

Chain of Broad substrate specificity ATP-binding cassette transporter ABCG2 (Homo sapiens) (Q9UNQ0 whole entry, looked up): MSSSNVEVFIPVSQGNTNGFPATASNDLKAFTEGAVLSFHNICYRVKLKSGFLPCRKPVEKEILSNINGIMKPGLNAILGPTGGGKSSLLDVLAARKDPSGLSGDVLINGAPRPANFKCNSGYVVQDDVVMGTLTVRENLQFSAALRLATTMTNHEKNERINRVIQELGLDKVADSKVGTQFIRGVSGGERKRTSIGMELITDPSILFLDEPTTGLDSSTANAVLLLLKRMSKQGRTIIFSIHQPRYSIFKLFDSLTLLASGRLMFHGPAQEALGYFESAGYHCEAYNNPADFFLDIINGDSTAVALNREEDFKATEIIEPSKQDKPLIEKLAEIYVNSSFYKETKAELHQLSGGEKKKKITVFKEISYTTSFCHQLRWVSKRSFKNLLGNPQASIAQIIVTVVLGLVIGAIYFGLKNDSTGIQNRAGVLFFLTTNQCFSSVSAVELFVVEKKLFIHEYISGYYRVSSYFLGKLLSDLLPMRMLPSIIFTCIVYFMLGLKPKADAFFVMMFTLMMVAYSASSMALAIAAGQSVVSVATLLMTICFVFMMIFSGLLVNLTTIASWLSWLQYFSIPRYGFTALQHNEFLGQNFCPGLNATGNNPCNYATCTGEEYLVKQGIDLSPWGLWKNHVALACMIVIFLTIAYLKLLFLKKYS
Chain of Caspase-3 (Homo sapiens) (P42574 whole entry, looked up): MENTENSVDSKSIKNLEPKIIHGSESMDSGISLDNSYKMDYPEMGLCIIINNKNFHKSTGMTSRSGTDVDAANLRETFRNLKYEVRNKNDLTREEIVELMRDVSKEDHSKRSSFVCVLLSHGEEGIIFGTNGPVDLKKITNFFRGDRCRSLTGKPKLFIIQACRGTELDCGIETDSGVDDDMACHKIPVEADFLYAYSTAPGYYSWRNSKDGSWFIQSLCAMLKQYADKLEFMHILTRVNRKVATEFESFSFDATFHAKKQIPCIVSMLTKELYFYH
Chain of Apoptosis regulator Bcl-2 (Homo sapiens) (P10415 whole entry, looked up): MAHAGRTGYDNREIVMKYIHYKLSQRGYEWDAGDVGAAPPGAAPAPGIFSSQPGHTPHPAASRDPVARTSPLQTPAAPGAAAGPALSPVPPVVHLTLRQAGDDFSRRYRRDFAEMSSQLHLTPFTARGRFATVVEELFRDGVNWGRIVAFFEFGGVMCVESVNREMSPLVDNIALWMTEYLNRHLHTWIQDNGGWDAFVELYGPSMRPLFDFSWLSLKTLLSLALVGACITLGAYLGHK

CCOP(=S)(OCC)SCSCC
not listed: [17] | [18]
inactive: all other assays above

c1cc2c3c(cccc3c1)CC2
not listed: [18]
inactive: all other assays above

ClC(Cl)(Cl)c1ccccc1
not listed: [17] | [18]
inactive: all other assays above

ClC(Cl)c1ccccc1
not listed: [17] | [18]
inactive: all other assays above

CCC(C)(C)c1ccc(O)cc1
not listed: [17]
inactive: all other assays above
